Results filed as inconclusive are left out. Active and inactive are the calls of the source. Calls come from the whole dose curve.
% is set by controls: 0 for no effect and ±100 for the full control effect; potency is the fitted concentration of half-maximal effect.

The nature of this assay: Nuclear factor erythroid 2-related factor 2/antioxidant responsive element (Nrf2/ARE) small molecule agonists: luciferase reporter gene qHTS assay in human keratinocytes (AID 1919969). Note: nearly all actives have a fitted effect of over 35% in size. The settings on record: KeratinoSens HaCaT ARE-luciferase, luminescence, 24 h; series mostly up to 92.4 µM; activity, positive = activation: at the top concentration. An excerpt:
National Center for Advancing Translational Sciences [NCATS]
Division of Preclinical Innovation [DPI]
U.S. Environmental Protection Agency [EPA]
National Institutes of Environmental Health Sciences [NIEHS]
National Toxicology Program [NTP]
U.S. Food and Drug Administration [FDA]
Oxidative stress has been implicated in the pathogenesis of a variety of diseases ranging from cancer to neurodegeneration. The antioxidant response element (ARE) signaling pathway plays an important role in the amelioration of oxidative stress. The KeratinoSens (Givaudan, Switzerland) is an in vitro test method which quantifies luciferase induction as a measure of activation of Keap1-Nrf2-antioxidationt/electrophile response element (ARE) dependant pathway in HaCaT human keratinocytes stably transfected with a selectable plasmid. The KeratinoSens assay is a cell-based assay with a reporter cell line to detect potential skin sensitizers by their ability to induce the Nrf2/ARE-response. The activation of the report gene under culture conditions can be detected by ONE-Glo Luciferase Assay System (Promega, Madison, WI). This cell line has been used to screen the Tox21 10K compound library to identify agonists that induce oxidative stress. The cytotoxicity of the Tox21 compound library against the KS-ARE cell line was tested in parallel by measuring the cell viability using CellTiter- Fluor assay system (Promega, Madison, WI) in the same wells.
HaCaT derived cell line KeratinoSens were dispensed at 1,500 cells/5uL/well in 1536-well white wall/solid bottom plates using a Multidrop Combi (ThermoFisher Scientific, Waltham, MA) dispenser. After the assay plates were incubated at 37 C/5% CO2 for 5 h, 23 nL of compounds dissolved in DMSO, positive controls or DMSO only was transferred to the assay plate by a pintool workstation (Kalypsys, San Diego, CA). The plates were incubated at 37 C/5% CO2 for 23 h, followed by addition of 1uL/well of CellTiter-Fluor reagent into the assay plates using a Flying Reagent Dispenser (Aurora Discovery, San Diego, CA) for cell viability readout that measures cytotoxicity. After 1 h incubation at 37 C/5% CO2 the fluorescence intensity was measured using a ViewLux (PerkinElmer, Shelton, CT) plate reader. Then 4uL/well of One-Glo were added using a Flying Reagent Dispenser. After the plates were incubated at room temperature for 30 min, the luminescence intensity in the assay plates was measured using ViewLux plate reader.
In the case of `CCOC(=O)OCC/C(SC(=O)OCC)=C(\C)N(C=O)Cc1cnc(C)nc1N`, the “activity, positive = activation” value is 1.68% [at 42.5 µM] (inactive).

Consider `CC(C)NCC(O)c1ccc2ccccc2c1` (stereo not given), for which the “activity, positive = activation” value was -1.61% [at 42.5 µM] (inactive).

Take `OC1(c2ccccc2)CCNCC1`: the “activity, positive = activation” value was -1.13% [at 42.5 µM] (inactive).

As for `CC(C)(C)C(=O)NCCCC(=O)O`, the “activity, positive = activation” value was -3.51% [at 42.5 µM] (inactive).

Turning to `O=C(NC1CCN(CCc2c[nH]c3ccccc23)CC1)c1ccccc1`, the “activity, positive = activation” value was -6.99% [at 42.5 µM] (inactive).

Take `C=CC(=O)OCCOCCOC(=O)C=C`: the Potency is 24.4 µM (active).

For `[Cl][Pt-2]([Cl])([Cl])[Cl]`, the “activity, positive = activation” value is 6.66% (inactive).

In the case of `Cc1ccc2c(c1)C(=O)c1ccccc1C2=O`, the Potency is 2.72 µM (active).

For `O=C1c2ccccc2C(=O)C1(O)O`, the Potency was 61.4 µM (active).

For `C=CC(=O)OCC(CO)(COCC(COC(=O)C=C)(COC(=O)C=C)COC(=O)C=C)COC(=O)C=C`, the Potency was 2.4 µM (active).

As for `COC(=O)/C=C\C(=O)O`, the “activity, positive = activation” value was 13.2% (inactive).

As to `O=C1CCCCCCCCCCCCCC1`, the “activity, positive = activation” value is 16.9% (inactive).

For `CCCCCCOc1ccc(N)cc1`, the Potency is 21.7 µM (active).

For the compound `CO[Si](CCCNc1ccccc1)(OC)OC`, the “activity, positive = activation” value was 2.36% (inactive).

Take `C/C=C(\C)C(=O)OCC/C=C\CC`: the “activity, positive = activation” value was -5.86% (inactive).

For the compound `c1ccc(CNCCNCc2ccccc2)cc1`, the “activity, positive = activation” value is 0.299% [at 42.5 µM] (inactive).

In the case of `C/C=C/C(=O)CC`, the Potency is 10.5 µM (active).

As for `CC(C)=CCC/C(C)=C\C#N`, the “activity, positive = activation” value is -0.411% (inactive).

Take `Cc1nc2n(c(=O)c1CCN1CCC(c3noc4cc(F)ccc34)CC1)CCCC2`: the “activity, positive = activation” value is -9.08% [at 42.5 µM] (inactive).

For the compound `Nc1nc(Cl)nc2c1ncn2[C@@H]1O[C@H](CO)[C@@H](O)[C@@H]1F`, the “activity, positive = activation” value was 0.403% [at 42.5 µM] (inactive).

`COc1cc(S(=O)(=O)O)c(C)cc1N=Nc1c(O)ccc2cc(S(=O)(=O)O)ccc12`: the “activity, positive = activation” value was -21% (inactive).

As to `Nc1ncnc2c1ncn2[C@H]1CC[C@@H](CO)O1`, the “activity, positive = activation” value was -4.34% (inactive).

In the case of `CC(C(=O)O)c1ccc(CC2CCCC2=O)cc1` (stereo not given), the “activity, positive = activation” value is -2.48% [at 42.5 µM] (inactive).

As for `CCCCCOc1ccc(C2SC(=O)NC2=O)cc1OCC` (stereo not given), the “activity, positive = activation” value is 10.7% [at 42.5 µM] (inactive).

For `CC(C)=CC(=O)C=C(C)C`, the “activity, positive = activation” value is -0.663% (inactive).

Consider `O=c1[nH]c(=O)n([C@H]2O[C@H](CO)[C@@H](O)[C@@H]2O)cc1/C=C\Br`, for which the “activity, positive = activation” value is 5.17% [at 42.5 µM] (inactive).

For `CO/N=C(\C(=O)O)c1csc(NC(=O)CCl)n1`, the “activity, positive = activation” value is 12.9% [at 42.5 µM] (inactive).

Take `O=C1CC2(CCCC2)CC(=O)N1CCNCC1COc2ccccc2O1` (stereo not given): the “activity, positive = activation” value is 0.381% [at 42.5 µM] (inactive).

Consider `CCOC(C)=O`, for which the “activity, positive = activation” value is 0.385% (inactive).

For the compound `C1OCOCO1`, the “activity, positive = activation” value was -0.923% (inactive).

Take `Nc1ccc(S(=O)(=O)O)cc1`: the “activity, positive = activation” value was -7.21% (inactive).

As to `Oc1cc2ccccc2cc1O`, the “activity, positive = activation” value is 12.3% (inactive).

Regarding `C[C@]1(Cn2ccnn2)[C@H](C(=O)O)N2C(=O)C[C@H]2S1(=O)=O`, the “activity, positive = activation” value is 1.02% [at 42.5 µM] (inactive).

Turning to `Cc1nc2ccccc2n1Cc1ccc(Cl)cc1`, the “activity, positive = activation” value was 7.03% [at 42.5 µM] (inactive).

Turning to `NC(=O)C1(N2CCCCC2)CCN(CCCC(=O)c2ccc(F)cc2)CC1`, the “activity, positive = activation” value was -4.16% [at 42.5 µM] (inactive).

For `CCC(C)c1cc([N+](=O)[O-])cc([N+](=O)[O-])c1OC(=O)OC(C)C` (stereo not given), the Potency is 9.69 µM (active).

Take `Nc1cc([N+](=O)[O-])cc(Cl)c1O`: the “activity, positive = activation” value was 6.24% (inactive).

Regarding `NCCS`, the “activity, positive = activation” value was 5.79% [at 42.5 µM] (inactive).

Consider `O=C(C(Cl)Cl)N1CCOC12CCCCC2`, for which the “activity, positive = activation” value is 16.3% (inactive).

In the case of `CN1CCC[C@@H]1Cc1c[nH]c2ccc(CCS(=O)(=O)c3ccccc3)cc12`, the “activity, positive = activation” value is 0.0546% [at 42.5 µM] (inactive).

The record behind these values is PubChem BioAssay (Tox21).
